Test systems include DU-145 prostate; K-562 leukemia; MALME-3M melanoma; MDA-MB-231 breast; RXF 393 renal; SF-268 CNS; SF-295 CNS; SF-539 CNS; UACC-257 melanoma; M14 melanoma.
Common to all, as to test: NCI-60 one-dose screen, 48 h (100 = growth as untreated, 0 = no growth, -100 = all killed)
Common to all, as to details: 10 µM

Several values for one entry are separate records, joined by “and”; a condition that tells them apart may be missing. Equal values may be shown once. About 83,000 compounds went through this panel and 20% of them were active in at least one assay; those are over-represented in the sample as a whole.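 The endpoint reported here, percent growth, reads 100 for growth as untreated, 0 for no net growth and -100 for all cells dead.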 More than one record can exist for a structure, and the calls need not agree. Activity calls are given as the source filed them. The calls were made as follows: active = growth percent below 10; inactive = the rest.

Consider `CC1=CC(=C(c2ccc(N)cc2)c2ccc(N)cc2)C=CC1=N`, for which the growth in the experiment on DU-145 prostate is 18.6% (inactive) and 38.3% (inactive); in the experiment with K-562 leukemia, 21.1% (inactive) and 24.5% (inactive); in the experiment with MALME-3M melanoma, 0.759% (active) and 56.2% (inactive); in the experiment with MDA-MB-231 breast, 6.87% (active) and 21.8% (inactive); in the experiment on RXF 393 renal, -12.8% (active) and 62.6% (inactive); in the experiment with SF-268 CNS, 26.1% (inactive) and 29% (inactive). The growth in the experiment on SF-295 CNS was -7.28% (active); in the experiment with SF-539 CNS, 8.88% (active) and 16.1% (inactive); in the experiment with UACC-257 melanoma, -6.06% (active) and 8.33% (active); with M14 melanoma, 27.4% (inactive).
For the compound `Cc1ccc(Sc2ccccc2N)cc1`, the growth in the experiment with DU-145 prostate is 6.34% (active); with K-562 leukemia, 108% (inactive); in the experiment with MALME-3M melanoma it was 116% (inactive); in the experiment with MDA-MB-231 breast it was 102% (inactive); with RXF 393 renal, 67.4% (inactive); in the experiment with SF-268 CNS it was 98.1% (inactive). Besides, the growth with SF-295 CNS is 88.8% (inactive); in the experiment on SF-539 CNS, 114% (inactive); in the experiment with UACC-257 melanoma, 98.5% (inactive); in the experiment on M14 melanoma, 99.5% (inactive).
`C=C1C(=O)OC2CC1C(OC(C)=O)C/C(C)=C/CC/C(C)=C\CCC2(C)O` (centres undefined): the growth with DU-145 prostate is -5% (active); with K-562 leukemia, -40% (active); in the experiment with MALME-3M melanoma, 18.6% (inactive); with MDA-MB-231 breast, 20.3% (inactive); with RXF 393 renal, 13.1% (inactive); in the experiment on SF-268 CNS, 27.1% (inactive). For the same compound, the growth was 106% (inactive) in the experiment on SF-295 CNS, 11.2% (inactive) in the experiment on SF-539 CNS, 58.2% (inactive) in the experiment with UACC-257 melanoma and 16.4% (inactive) in the experiment on M14 melanoma.
In the case of `Cc1cc(N(CCOS(C)(=O)=O)CCOS(C)(=O)=O)ccc1C=Nc1ccc(-c2nc(Cc3ccccc3)sc2C)cc1`, the growth is 11.8% (inactive) with DU-145 prostate; 21.7% (inactive) with K-562 leukemia; 58% (inactive) with MALME-3M melanoma; 77.2% (inactive) in the experiment on MDA-MB-231 breast; 45.9% (inactive) with RXF 393 renal; 39.4% (inactive) in the experiment on SF-268 CNS. Also, the growth is 12.6% (inactive) with SF-295 CNS, 15% (inactive) in the experiment with SF-539 CNS, 6.01% (active) with UACC-257 melanoma and 25.8% (inactive) in the experiment on M14 melanoma.
On to `COc1ccc(C(=O)C(CN(C)C)CN(C)C)cc1`, for which the growth in the experiment on DU-145 prostate was 56.9% (inactive); with K-562 leukemia it was -19.4% (active); in the experiment on MALME-3M melanoma, -70.7% (active); with MDA-MB-231 breast it was 104% (inactive); with RXF 393 renal, 63.9% (inactive); in the experiment with SF-268 CNS, 96.5% (inactive). Further, the growth in the experiment with SF-295 CNS was 102% (inactive); with SF-539 CNS it was 96.3% (inactive); in the experiment on UACC-257 melanoma, 73.1% (inactive); in the experiment on M14 melanoma it was 52% (inactive).
For the compound `O=[N+]([O-])c1cc[n+]([O-])cc1`, the growth was 120% (inactive) in the experiment on DU-145 prostate; 117% (inactive) with K-562 leukemia; 101% (inactive) with MALME-3M melanoma; 95.9% (inactive) with MDA-MB-231 breast; 114% (inactive) in the experiment with RXF 393 renal; 107% (inactive) in the experiment on SF-268 CNS. The growth in the experiment with SF-295 CNS was 101% (inactive); in the experiment with SF-539 CNS, 122% (inactive); in the experiment with UACC-257 melanoma, 76.5% (inactive); in the experiment on M14 melanoma it was 113% (inactive).
In the case of `CN(C)CCOC1(Cc2ccc(Cl)cc2Cl)CCC(C(C)(C)C)CC1` (centres undefined), the growth was 22.7% (inactive) and 7.69% (active) in the experiment on DU-145 prostate; -37.2% (active) and -48.5% (active) in the experiment on K-562 leukemia; -48.2% (active) and -65.3% (active) in the experiment on MALME-3M melanoma; 7.18% (active) and -26.3% (active) with MDA-MB-231 breast; 30.2% (inactive) and -32.5% (active) in the experiment with RXF 393 renal; 46.1% (inactive) and 34.9% (inactive) in the experiment on SF-268 CNS. The growth with SF-295 CNS is -44% (active) and -69.9% (active); in the experiment with SF-539 CNS, 39.7% (inactive) and 46.6% (inactive); in the experiment on UACC-257 melanoma, -33.6% (active) and 2.54% (active); with M14 melanoma, -34.4% (active) and -59.1% (active).
With `C#CCN(Cc1ccc2nc(N)[nH]c(=O)c2c1)c1ccc(C(=O)NC(CCC(=O)O)C(=O)O)cc1` (centres undefined), the growth with DU-145 prostate is 48.6% (inactive); in the experiment on K-562 leukemia it was 58.9% (inactive); in the experiment on MALME-3M melanoma, 86.8% (inactive); in the experiment on RXF 393 renal, 72.9% (inactive); in the experiment with SF-268 CNS it was 70.4% (inactive); in the experiment on SF-295 CNS, 99.5% (inactive). For the same compound, the results for the growth in the experiment with SF-539 CNS, in the experiment with UACC-257 melanoma and with M14 melanoma were 0.195% (active), 92.1% (inactive) and 44.7% (inactive), respectively.

Values taken from PubChem BioAssay (NCI).
